Results published in PubChem BioAssay AID720579 (National Center for Advancing Translational Sciences (NCATS), 2013).
About 1,900 (0.61%) of roughly 310,000 compounds were called active. Entries that show only a call come without a potency. About 8% were inconclusive and are not listed. Calls follow the shape of the full dose curve; tested in A549 cells. Many of the other results were omitted from the sample, so actives are more common in it than they were.
Potency is read from the fitted curve at half-maximal effect.

Assay: qHTS for Stage-Specific Inhibitors of Vaccinia Orthopoxvirus: mCherry Reporter Primary qHTS; also: nearly all actives have a fitted effect of over 35% in size
Details: Vaccinia virus mCherry reporter infection, fluorescence; series mostly up to 36.5 µM
For `Cc1ccc(C)c(S(=O)(=O)n2nc(C)c(S(=O)(=O)N3CCC(C)CC3)c2C)c1`, the Potency was “inactive”. With `O=C(CSc1cccc2cccnc12)N/N=C/c1cccnc1` the Potency was 11.2 µM (active). For `COC(=O)CC1C(C)(C)C(OC(C)=O)C2CC3=C4CC(=O)OC(c5ccoc5)[C@]4(C)CCC3[C@@]1(C)C2=O` (stereo not given in full), the Potency was “inactive”. For `C/C(=N\NC(=O)c1ccccc1F)c1ccccn1`, the Potency was 2 µM (active). In the case of `Cc1[nH]c(=O)c(C(=O)/C=C/c2ccccc2)c2c1CCCC2`, the Potency is reported as 3.16 µM (active). For `COC(=O)[C@]12CCCCC=C1N(CCC1=CCCCC1)C(=O)[C@H](CC(=O)N1CCSCC1)C2`, the Potency was “inactive”. With `O=C(C(=O)N1CCC(c2ccccc2)CC1)c1ccccc1` the Potency was “inactive”. For `CC1=C(C(=O)N2CCOCC2)CC(CC(=O)NCC2CCCCC2)C(=O)N1Cc1ccc(F)cc1` (stereo not given), the Potency was “inactive”. With `CCOc1ccc(S(=O)(=O)Nc2ccc(OC)nc2)cc1` the Potency was “inactive”. With `CC(C)=CCc1ccc(O)c(=O)cc1C(C)C` the Potency was 3.16 µM (active). With `CCOC(=O)[C@]12CCCC=C1N(CCC1=CCCCC1)C(=O)[C@H](CC(=O)N1CCN(C(=O)c3ccco3)CC1)C2` the Potency was “inactive”. With `O=C(Nc1ccc(NC(=O)c2ccccc2F)cc1)c1ccccc1F` the Potency was “inactive”. For `CN(O)C(=S)c1ccccc1`, the Potency was 14.1 µM (active). For `Cc1c(Cl)c([N+](=O)[O-])nn1Cc1ccc(C(=O)N/N=C\c2cc(Cl)ccc2O)o1`, the Potency was 6.31 µM (active). With `COc1cccc(NC(=O)C2(C)CCN2C(=O)CCC2CCCC2)c1` (stereo not given) the Potency was “inactive”. With `O=C(OCC#CCSc1nnc(-c2ccncc2)o1)c1sc2ccccc2c1Cl` the Potency was “inactive”. For `COc1ccc(C2OC(CCc3ccccc3)Cc3[nH]c(=S)[nH]c(=O)c32)cc1` (stereo not given), the Potency was “inactive”. In the case of `CCn1c(=O)c(=O)[nH]c2c(=O)oc3ccc(S(=O)(=O)Nc4ccc(OC)cc4)cc3c21`, the Potency is reported as “inactive”. For `Cc1cn(COC/C=C/c2ccccc2)c(=O)[nH]c1=O`, the Potency was “inactive”. With `COc1ccc(C(=O)N2CCCCC2c2cc(C(=O)Nc3ccccc3)no2)cc1` (stereo not given) the Potency was “inactive”. In the case of `COc1ccc(NC(=O)c2cnc(NS(=O)(=O)c3ccccc3)nc2)cc1`, the Potency is reported as “inactive”. For `COc1ccc(C(C)(C)C)cc1NC(=O)CN(C)C1=NS(=O)(=O)c2ccccc21`, the Potency was “inactive”. In the case of `O=C(CCCN1C(=O)C(c2ccccc2)Oc2cccnc21)Nc1ccccc1Br` (stereo not given), the Potency is reported as “inactive”. For `COc1ccccc1Cc1c(-c2ccc(Cl)cc2)nc2ccc(Cl)cn12`, the Potency was “inactive”. In the case of `c1ccc2sc(NN=C3CCCC3)nc2c1`, the Potency is reported as “inactive”. In the case of `C/C(=N\NC(=O)Cc1ccc(F)cc1)c1ccc(F)cc1`, the Potency is reported as “inactive”. With `O=C1NC(Cc2ccccc2)c2nc3ccc(Br)cc3c(=O)n2-c2cc3ccccc3cc21` (stereo not given) the Potency was “inactive”. For `COc1ccc(/C=N/Nc2nc3ccccc3c(=O)[nH]2)cc1`, the Potency was “inactive”. In the case of `Cc1cc2ccccn2c1C(C[N+](=O)[O-])c1c(F)cccc1Cl` (stereo not given), the Potency is reported as 10 µM (active). With `C/C=C/C(=O)OCc1csc(CC(=O)Nc2ccccc2C)n1` the Potency was 5.01 µM (active). For `CCc1cc(C(=O)N(CC)CC(=O)Nc2c(F)cccc2F)sc1C`, the Potency was “inactive”. In the case of `Cc1ccc2nc(-c3ccccc3)c(CC3CCCCC3)n2c1`, the Potency is reported as “inactive”. With `CCCc1nc2c3ccccc3ccn2c1Cc1ccccc1C(F)(F)F` the Potency was “inactive”. In the case of `Nc1ncn(C2OC(CO)C(O)C2O)c(=O)n1` (stereo not given), the Potency is reported as 10 µM (active). With `CCCCCNC(=O)C(c1ccc(OC)cc1)n1c(=O)c(-c2ccccc2)nc2ccccc21` (stereo not given) the Potency was “inactive”. In the case of `C#CCSc1nnc(-c2sc3ccccc3c2Cl)o1`, the Potency is reported as 11.2 µM (active). For `COc1ccc(S(=O)(=O)NCCc2c[nH]c3ccccc23)cc1OC`, the Potency was “inactive”. With `COc1cc(CNc2ncnc3c2ncn3[C@H]2CN(Cc3cccs3)C[C@@H](CO)O2)cc(OC)c1OC` the Potency was “inactive”. For `CC(C)N1CCc2c(sc(NC(=O)Cc3ccccc3)c2C#N)C1`, the Potency was “inactive”. With `O=C(NCCOc1ccccc1)c1ccccc1F` the Potency was “inactive”. In the case of `CC(C)c1cccc(-c2csc(C(O)c3ccccc3)n2)c1` (stereo not given), the Potency is reported as “inactive”. In the case of `O=C(N/N=C/c1ccccc1O)/C(=C/c1ccccc1)CCO`, the Potency is reported as 7.08 µM (active). With `O=C(/C=C/c1ccc(Cl)c([N+](=O)[O-])c1)c1ccc(O)cc1` the Potency was “inactive”. For `CC(C)NC(=O)c1ccc(Cl)cc1Cl`, the Potency was “inactive”. In the case of `CCOC(=O)[C@]12CCCC=C1N(CCC1=CCCCC1)C(=O)[C@H](CC(=O)NCCCOC)C2`, the Potency is reported as “inactive”. For `CCC(c1nnnn1-c1ccc2c(c1)OCCO2)N1CCN(c2ccc(C(F)(F)F)cn2)CC1` (stereo not given), the Potency was “inactive”. For `CC(C)c1cc(N=O)cc(C(C)C)c1O`, the Potency was “inactive”. In the case of `Cc1cc2c(cc1C)N1C(=O)c3cc4ccccc4cc3NC(=O)C1C(=O)N2` (stereo not given), the Potency is reported as “inactive”. In the case of `SCc1nc2ccc(Cl)cc2[nH]1`, the Potency is reported as “inactive”. With `COc1ccccc1Cc1c(-c2ccc(Cl)cc2)nc2c3ccccc3ccn12` the Potency was “inactive”. For `COc1ccc(NC(=O)CN2C(=O)NC(C)(c3ccccc3)C2=O)cn1` (stereo not given), the Potency was “inactive”. In the case of `CCCNC(=O)C1(C)CCN1C(=O)Cc1ccc(-c2ccccc2)cc1` (stereo not given), the Potency is reported as “inactive”. With `COc1ccc(NS(=O)(=O)c2ccc(NC(=S)NC(=O)/C=C/c3ccc(C)cc3)cc2)nn1` the Potency was “inactive”. For `COC(=O)c1cc(-c2cccs2)nc2ccccc12`, the Potency was “inactive”. In the case of `CC1(C(=O)NS(=O)(=O)c2ccccc2)CCN1C(=O)C/C=C/c1ccccc1` (stereo not given), the Potency is reported as “inactive”. In the case of `COc1ccc(-c2cc(C(=O)N/N=C/c3cccnc3)c3ccccc3n2)c(OC)c1`, the Potency is reported as “inactive”. For `CC1(C(=O)Nc2cccc3c2CCCC3)CCN1C(=O)CCc1ccc(Cl)cc1Cl` (stereo not given), the Potency was “inactive”. With `C/C(=N\NC(=O)c1ccccc1C)c1ccc(N2CCOCC2)cc1` the Potency was “inactive”. In the case of `Cc1ccc(NC(=O)c2cc(-c3ccccc3O)n[nH]2)cc1C`, the Potency is reported as “inactive”. For `CC(=O)N1CCc2c(sc(NC(=O)CCS(=O)(=O)c3ccc(C)cc3)c2C(N)=O)C1`, the Potency was “inactive”. In the case of `CCCCN(C(C)=O)c1ccc2c(c1)C1CC2CCN1Cc1ccccc1` (stereo not given), the Potency is reported as “inactive”. With `CCC(C(=O)NC(C)(C)C)n1c(-c2ccccc2)nc2ccccc21` (stereo not given) the Potency was “inactive”. In the case of `O=C(COc1ccccc1C(=O)Nc1ccccc1)Nc1cccc(F)c1`, the Potency is reported as “inactive”. With `CN1OC[C@@H]2CN(C(=O)c3ccc(-c4ccccc4)cc3)[C@H](c3ccc(-c4cccc(F)c4)cc3)C[C@@H]21` the Potency was “inactive”. With `CC(NC(=O)CSc1nc2c(cc1C#N)CN(C)CC2)c1ccccc1` (stereo not given) the Potency was 10 µM (active). For `CN(Cc1ccccc1)C(=O)c1ccc(COc2ccccc2)cc1`, the Potency was “inactive”. In the case of `COc1ccccc1Oc1nc(-c2cccnc2)nc2ccccc12`, the Potency is reported as “inactive”. With `CC1(C(=O)Nc2cccnc2)Cc2c(-c3ccccc3)ccnc2O1` (stereo not given) the Potency was “inactive”. For `Cc1ccccc1S(=O)(=O)NC(=O)C1(C)CCN1C(=O)C1(c2ccccc2)CCCC1` (stereo not given), the Potency was “inactive”. For `Cc1ccc(NC(=O)Cn2sc3ccccc3c2=O)cc1`, the Potency was “inactive”. In the case of `CCOc1cc(/C=C2\SC(N3CCCC(C)C3)=NC2=O)ccc1O` (stereo not given), the Potency is reported as 11.2 µM (active). For `CCOC(=O)C1=CCC(c2ccc(F)cc2)N(S(=O)(=O)c2ccc(C)cc2)C1` (stereo not given), the Potency was “inactive”. In the case of `Cc1cccc(NC(=O)COC(=O)c2ccccc2OCc2cccc(Br)c2)c1`, the Potency is reported as “inactive”. With `Cc1cccc(CNC(=O)c2cnn(-c3nccc(-c4ccccc4F)n3)c2C2CC2)n1` the Potency was “inactive”. In the case of `CC(=O)N1CCc2c(sc(NC(=O)CCS(=O)(=O)c3ccccc3)c2C#N)C1`, the Potency is reported as 12.6 µM (active). For `CCN(CC)S(=O)(=O)c1cc(C(=O)Nc2cc(S(=O)(=O)N3CCOCC3)ccc2N2CCCC2)ccc1F`, the Potency was “inactive”. In the case of `COc1ccc(C(=O)Oc2cc(/C=N/NS(=O)(=O)c3ccc(C)cc3)ccc2OC)cc1`, the Potency is reported as “inactive”. For `Cc1ccc2nc(-c3ccco3)c(Cc3cccc(Cl)c3)n2c1`, the Potency was “inactive”. For `O=C(OCc1ccccc1)N1CCC2CC1c1cc(N3CCN(S(=O)(=O)c4cc(Cl)cc(Cl)c4)CC3)ccc12` (stereo not given), the Potency was “inactive”. In the case of `COc1ccc(-c2coc3c(C(=O)NC(C)C)cccc23)c(C)c1`, the Potency is reported as “inactive”. In the case of `O=C(Nc1ccccc1Cl)O/N=C(/c1ccccc1)c1ccccn1`, the Potency is reported as “inactive”. With `CCc1nc2c(OCc3ccc(C(=O)OC)cc3)cccn2c1N(C)C(=O)C(C)C` the Potency was “inactive”. In the case of `C=C1C([C@@]2(C)C(OC(C)=O)CC(=O)O[C@@](C)(COC(C)=O)C2CC(=O)OC)C(OC=O)C(OC(=O)C(O)C(C)CC)[C@]2(C)C(c3ccoc3)CC(=O)C12O` (stereo not given in full), the Potency is reported as 2 µM (active). For `Cc1ccc(C(=O)NC(C)C(c2cccs2)N2CCOCC2)cc1C` (stereo not given), the Potency was “inactive”. In the case of `N#CCc1ccc(OC(=O)c2cccnc2)cc1`, the Potency is reported as “inactive”. For `Cc1cc2ccccn2c1C(=O)c1cccc(F)c1`, the Potency was “inactive”. With `CCN(CC)S(=O)(=O)c1ccc(N2CCN(C)CC2)c(NC(=O)Nc2ccccc2F)c1` the Potency was “inactive”. With `COc1ccc(CN(Cc2ccccc2)C(=O)c2ccc(O)cc2)cc1COc1ccc(NC(C)=O)cc1` the Potency was “inactive”. For `COc1ccc(CN2CCOC2=O)cc1OC`, the Potency was “inactive”. In the case of `COCc1cccc(-c2csc(C(O)c3ccc(F)cc3)n2)c1` (stereo not given), the Potency is reported as “inactive”. With `CC(=O)c1ccc(-c2cnc3c(NC=O)cc(-c4cccc(NS(C)(=O)=O)c4)cn23)cc1` the Potency was 11.2 µM (active). With `N#Cc1cccc(NC(=O)c2cc(C3CCCCN3C(=O)CCc3ccccc3)on2)c1` (stereo not given) the Potency was “inactive”. For `S=C(NCc1cccnc1)Nc1ccc(Cl)cc1Cl`, the Potency was “inactive”. In the case of `c1ccc(C(=NNc2nc3ccccc3s2)c2ccccn2)cc1`, the Potency is reported as 7.08 µM (active). With `CN(C)S(=O)(=O)c1cccc(NC(=O)COC(=O)c2cc(=O)[nH]c(=O)[nH]2)c1` the Potency was “inactive”.
